AMA1-RON2 inh: AMA1-RON2 (P. falciparum) interaction inhibition. AlphaScreen AMA1-biotinylated RON2 peptide binding. Potency, µM (titrated, usually from 58.2 µM), inactives show at the highest dose activity change, negative = inhibition, usual class: inhibitors. 360,000 tested, 0.2% active. AID 720542;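 also: 0% = vehicle wells and -100% = peptide control; nearly all actives have a fitted effect of over 45% in size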
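AMA1 (3D7) with his tag at 25 nM final met compounds first, then biotinylated RON2 peptide at 25 nM; detection used donor plus acceptor beads, 10 µg/mL apiece, read by AlphaScreen after 30 min at room temperature.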
FMDV antiviral: blocks foot and mouth disease virus; Potency, µM (doses to about 57.9 µM), for inactives: at the top dose activity change, negative = inhibition, hits mostly inhibitors; 410,000 tested, 1.2% active; FMDV antiviral cell-based qHTS; calls by dose curve; tested in HEK293T cells; also: read-out not given here; nearly all actives have a fitted effect of over 45% in size
Sm TGR inh: S. mansoni TGR enzyme inhibition; Q962Y6; purified TGR, DTNB reduction, TNB absorbance 405 nm; Potency, µM (doses to about 114 µM), without a hit: top-dose activity change, negative = inhibition, usual class: inhibitors; 360,000 tested, 3% active; also: nearly all actives have a fitted effect of over 60% in size
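Kinetic colorimetric format: TGR-catalysed, NADPH-driven DTNB reduction monitored via TNB absorbance. Enzyme dispensed at 20 nM; compound exposure 15 min at room temperature before reaction start.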
AmpC inh no detg: AmpC beta-lactamase inhibition without detergent; AmpC nitrocefin hydrolysis, absorbance 480 nm, 0.0001% Triton; Potency, µM (series often up to 57.1 µM), for the others: at the highest dose activity change, negative = inhibition, usual class: inhibitors; 330,000 tested, 0.52% active;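 also: plate controls were no compound for no effect and no enzyme for full effect; nearly all actives have a fitted effect of over 20% in size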
Target sequence (P00811 whole entry, looked up): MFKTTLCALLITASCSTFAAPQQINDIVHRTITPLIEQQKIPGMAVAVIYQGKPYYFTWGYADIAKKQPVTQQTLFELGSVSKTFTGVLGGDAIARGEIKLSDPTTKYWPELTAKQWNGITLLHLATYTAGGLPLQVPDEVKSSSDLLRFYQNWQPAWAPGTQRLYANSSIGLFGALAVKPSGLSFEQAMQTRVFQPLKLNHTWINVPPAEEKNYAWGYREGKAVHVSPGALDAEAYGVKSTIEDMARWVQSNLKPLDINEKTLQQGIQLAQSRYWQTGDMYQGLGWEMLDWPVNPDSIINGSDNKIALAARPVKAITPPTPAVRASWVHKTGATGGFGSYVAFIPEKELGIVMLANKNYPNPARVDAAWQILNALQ
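20 mM phosphate pH 7.0 + 0.01% (detergent screen) or 0.0001% Triton X-100; 5.3 nM AmpC reagent; cpd preinc 15 min RT; nitrocefin (800 uM stock) to start; A480 q20 s × 4 min; Activity was normalised to no-enzyme and no-compound control wells.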
AmpC detergent: inhibitors of E. coli AmpC beta-lactamase with detergent | P00811 | AmpC hydrolysis of nitrocefin, absorbance 480 nm, 0.01% Triton | Potency, µM (highest dose often 114 µM), inactives show at the highest dose activity change, negative = inhibition, hits mostly inhibitors | 370,000 tested, 0.041% active;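 also: 0% = no-compound wells and -100% = no-enzyme wells; nearly all actives have a fitted effect of over 25% in size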
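20 mM phosphate pH 7.0 + 0.01% (detergent screen) or 0.0001% Triton X-100; 5.3 nM AmpC reagent; cpd preinc 15 min RT; nitrocefin (800 uM stock) to start; A480 q20 s × 4 min; Activity was normalised to no-enzyme and no-compound control wells.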
* marks the source's active call; other numbers are inactive results; ? = inconclusive; / = not tested or not shown; [ ] = dose if it differs, or a comment. The list is not random: actives were taken first. Their share in the collection is about 4.1%. Unless noted, calls follow the shape of the dose curve; as a rule, active = well fitted curve in the direction sought with a large enough effect; inconclusive = small, poorly fitted or top-dose-only effect, or another doubt; inactive = no such curve, though single readings can be large; an effect the other way counts as inactive or inconclusive. Unless noted, % is scaled to controls: 0 for no effect and ±100 for the full control effect; potency is read from the fitted curve at half-maximal effect.

SMILES	AMA1-RON2 inh	FMDV antiviral	Sm TGR inh	AmpC inh no detg	AmpC detergent
O=C(O)[C@H]1Cc2ccccc2CN1S(=O)(=O)c1ccc(F)cc1	2%	-9%	3%	3%	-5%
CC(C)c1ccc(N(C(=O)c2snc(C(N)=O)c2N)C(C(=O)NCC2CCCO2)c2ccc(N(C)C)cc2)cc1 (stereo not given)	14µM*	18µM*	25%	124%	6%
Cc1ccn2c(=O)nc(SCC(=O)NCc3ccco3)nc2c1	-1%	-9%	35µM*	-4%	5%
COc1ccc(C(C)=O)cc1COC(=O)CCNS(=O)(=O)c1ccc(C(C)=O)cc1	-16%	-24%	10µM*	-8%	-12%
Cc1cc(N2CCN(C)CC2)nc2ccc(NC(=O)Nc3ccccc3Br)cc12	/	19%	7%	/	19%
C[N+]1=C(/C=C/Nc2ccccc2Cl)C(C)(C)c2ccccc21	-32%	-28%	-27%	-22%	-5%
Cc1ccc(NC(=O)c2sc(-n3nc(C)c(CCC(C)C)c3C)nc2C)cc1C	/	-17%	-2%	/	14%
CCSc1oc(-c2ccco2)nc1S(=O)(=O)c1ccc(C)cc1	-26%	-9%	40µM*	-26%	2%
C=Cc1ccc(Cn2c(=O)n(CC3CCC(C(=O)NC(C)C)CC3)c(=O)c3sccc32)cc1 (stereo not given)	/	-17%	3%	/	-3%
Cc1ccc(CCNC(=O)NCc2noc3ccc(C)cc23)cc1	/	-1%	-1%	/	3%
COc1ccc(/C=N/NC(=S)Nc2cccc(C(=O)O)c2)cc1OC	19%	16µM*	-18%	-19%	-1%
CCS(=O)(=O)c1cccc(C(=O)N2CCN(c3nc4c(C)ccc(Cl)c4s3)CC2)c1	/	-9%	-1%	/	-2%
COC(=O)c1ccccc1-c1cc(C)cc2c1OC(CNC(=O)c1ccn(C)n1)C2 (stereo not given)	/	10%	/	/	/
Clc1ccc(C[n+]2csc3ccccc32)cc1	-20%	13%	4.5µM*	-18%	-9%
O=S(=O)(/C=C/c1ccccc1)N1CCC(n2c(C3CCCO3)nc3cccnc32)CC1 (stereo not given)	/	7%	/	/	/
Clc1ccc(-c2nc3nc4ccccc4nc3n2Cc2ccco2)cc1	6%	32%	20µM*	-24%	3%
c1ccc(-c2ccc(C3=Nn4c(nnc4-c4cccs4)SC3)cc2)cc1	-25%	-16%	8%	-20%	-6%
Cc1cccc(C(=O)N2c3ncnn3C3(CCCCC3)[C@@H]3CCCC[C@@H]32)c1	/	0%	5%	/	26%
Cc1cccc(NC2=C(NC(=O)c3ccccc3)C(=O)c3ccccc3C2=O)c1	?	0%	2.2µM*	-29%	-12%
C#CCOCCOCCOCCNc1nc(N2CCN(C(=O)CCCCCCCCCCNC(=O)[C@H]([C@@H](C)CC)n3cc(CCCCN=C(N)N)nn3)CC2)nc(N2CCN(C(=O)CCCCCCCCCCNC(=O)[C@H]([C@@H](C)CC)n3cc(CCCCN=C(N)N)nn3)CC2)n1	/	/	40µM*	227%	7%
CSC1=C(C#N)C(=O)NC(c2ccc(Cl)cc2)S1 (stereo not given)	-18%	20µM*	10µM*	-7%	9%
Cc1cc(C)n2nc(-c3ccsc3-n3c(C)ccc3C)cc2n1	-12%	-3%	3.5µM*	72%	-4%
CC1=C(C(=O)Nc2ccccc2C)C(c2cccnc2)n2nc(SCc3ccccc3)nc2N1 (stereo not given)	/	-16%	6%	/	7%
Nc1c(S(=O)(=O)c2cccs2)c2nc3ccccc3nc2n1/N=C/c1cccc(O)c1	-3%	40µM*	-22%	-27%	-14%
COc1ccc(C(=O)NCC(=O)Nc2cccc(S(=O)(=O)NCc3ccco3)c2)cc1OC	9%	30%	45µM*	-11%[11.4 µM]	-1%
SMILES	AMA1-RON2 inh	FMDV antiviral	Sm TGR inh	AmpC inh no detg	AmpC detergent
C#CCOCCOCCOCCNc1nc(N2CCN(C(=O)CCCCCCCCCCNC(=O)[C@H](CO)n3cc(CCCSC)nn3)CC2)nc(N2CCN(C(=O)CCCCCCCCCCNC(=O)[C@H](CCCCN)n3cc(CCO)nn3)CC2)n1	-17%	-11%	/	291%	/
Cc1ccc([N+](=O)[O-])cc1NC(=S)NC(=O)C(C)(C)C	-2%	/	45µM*	-3%	-5%
COc1ccc(O)c(C(=O)c2coc(=N)c(C(=O)Nc3ccc(SC(F)F)cc3)c2)c1	-23%	?	5%	14µM*	5%
CCN1/C(=C/c2ccc3cc(C)cc(C)c3[n+]2CC)Sc2cc(C)ccc21	?	?	-18%	-2%	3%
COc1ccc(NC(=O)COCc2cc(-c3ccc4c(c3)OCO4)on2)cc1	/	-14%	7%	/	8%
CNC(=O)C(C#N)(Cc1cc(C(C)=O)ccc1OC)Cc1cc(C(C)=O)ccc1OC	-18%	0%	40µM*	196%	-1%
COc1ccccc1NC(=O)C1Cc2ccccc2CN1C(=O)c1ccco1 (stereo not given)	-7%	8%	32µM*	-25%	-17%
